# Key:
# Test in all cases: DAPPL (digital affinity profiling via proximity ligation, sequencing); 10 mM Tris-HCl pH 7.5, 50 mM NaCl, 1 mM DTT, 4% glycerol, room temperature, 30 min; GST-TFs on glutathione beads, 16-mer random dsDNA library, 0.1% formaldehyde crosslink after washing; high values mean tight binding
# FEV = molecular target: T1, FEV (Homo sapiens, UniProt Q99581 1-238); conditions: protein: recombinant; tags: N-terminal GST; dsDNA, one strand shown
# T1 sequence: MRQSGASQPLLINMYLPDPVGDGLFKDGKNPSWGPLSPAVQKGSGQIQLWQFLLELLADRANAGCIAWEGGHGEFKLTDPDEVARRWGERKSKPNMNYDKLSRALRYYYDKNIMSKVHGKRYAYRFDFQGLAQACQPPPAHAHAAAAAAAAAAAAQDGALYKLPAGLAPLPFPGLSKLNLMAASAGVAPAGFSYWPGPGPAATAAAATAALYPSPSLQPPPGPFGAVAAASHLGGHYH
# Method in brief: (§1)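 In yeast, human transcription factors were expressed with a GST fusion, then pulled down on glutathione beads and given DNA barcodes. Pooled with a tag-only sample, they were exposed to 200 nmole of a 16-mer random double-stranded DNA library (Tris/NaCl/DTT/glycerol buffer, room temperature, 30 min), washed, crosslinked with 0.1% formaldehyde, proximity-ligated using BsaI/T4 ligase for 1 h at 37 °C, PCR-amplified and read on an Illumina NextSeq500. Each hexamer's frequency of reads for a factor, divided by the matching frequency for the tag-only sample, gives the binding signal.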
# ETV5 = ETV5 (Homo sapiens, UniProt P41161 1-510); conditions: protein: recombinant; tags: N-terminal GST; dsDNA, one strand shown
# Sequence of ETV5 (P41161 whole entry): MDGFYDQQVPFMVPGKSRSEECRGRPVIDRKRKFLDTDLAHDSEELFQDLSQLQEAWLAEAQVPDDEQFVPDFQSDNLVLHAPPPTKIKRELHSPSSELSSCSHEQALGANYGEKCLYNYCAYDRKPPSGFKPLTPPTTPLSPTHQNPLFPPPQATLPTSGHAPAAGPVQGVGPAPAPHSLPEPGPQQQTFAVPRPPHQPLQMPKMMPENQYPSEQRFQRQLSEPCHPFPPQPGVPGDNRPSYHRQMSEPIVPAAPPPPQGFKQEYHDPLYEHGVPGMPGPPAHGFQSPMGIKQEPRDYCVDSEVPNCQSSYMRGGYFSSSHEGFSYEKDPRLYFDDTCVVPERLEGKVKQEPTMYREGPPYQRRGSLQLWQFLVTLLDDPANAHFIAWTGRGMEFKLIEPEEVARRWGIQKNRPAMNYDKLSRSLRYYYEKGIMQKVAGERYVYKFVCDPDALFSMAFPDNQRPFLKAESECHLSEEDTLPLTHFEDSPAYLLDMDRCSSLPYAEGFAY
# Method in brief: as §1
# HSF1 = HSF1 (Homo sapiens, UniProt Q00613 1-529); conditions: protein: recombinant; tags: N-terminal GST; chain copies: 3; dsDNA, one strand shown
# Sequence of HSF1 (Q00613 whole entry): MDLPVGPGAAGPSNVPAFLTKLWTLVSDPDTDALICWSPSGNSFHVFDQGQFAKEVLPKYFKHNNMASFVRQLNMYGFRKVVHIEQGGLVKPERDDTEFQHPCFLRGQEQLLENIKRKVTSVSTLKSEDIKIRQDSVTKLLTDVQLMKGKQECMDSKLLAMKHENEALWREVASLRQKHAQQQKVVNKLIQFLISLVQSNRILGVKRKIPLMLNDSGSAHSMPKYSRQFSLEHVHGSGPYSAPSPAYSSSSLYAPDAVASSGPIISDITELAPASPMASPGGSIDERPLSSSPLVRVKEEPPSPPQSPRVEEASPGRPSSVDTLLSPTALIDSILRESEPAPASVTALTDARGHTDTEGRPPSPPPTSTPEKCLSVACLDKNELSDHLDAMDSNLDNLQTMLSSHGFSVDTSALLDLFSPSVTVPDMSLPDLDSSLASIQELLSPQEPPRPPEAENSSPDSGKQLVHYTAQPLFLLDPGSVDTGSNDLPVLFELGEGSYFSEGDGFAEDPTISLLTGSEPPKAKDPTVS
# Method in brief: as §1
# SPIC = molecular target: T2, SPIC (Homo sapiens, UniProt Q8N5J4 1-248); conditions: protein: recombinant; tags: N-terminal GST; dsDNA, one strand shown
# T2 sequence: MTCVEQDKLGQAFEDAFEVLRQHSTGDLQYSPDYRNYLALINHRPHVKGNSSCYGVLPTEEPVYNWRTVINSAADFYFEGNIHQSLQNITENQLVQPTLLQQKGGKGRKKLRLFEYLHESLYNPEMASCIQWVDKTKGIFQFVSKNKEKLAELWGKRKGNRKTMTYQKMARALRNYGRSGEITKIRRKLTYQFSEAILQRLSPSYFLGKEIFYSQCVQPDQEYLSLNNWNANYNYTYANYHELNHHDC
# Method in brief: as §1
# ELF4 = ELF4 (Homo sapiens, UniProt Q99607 1-663); conditions: protein: recombinant; tags: N-terminal GST; dsDNA, one strand shown
# Sequence of ELF4 (Q99607 whole entry): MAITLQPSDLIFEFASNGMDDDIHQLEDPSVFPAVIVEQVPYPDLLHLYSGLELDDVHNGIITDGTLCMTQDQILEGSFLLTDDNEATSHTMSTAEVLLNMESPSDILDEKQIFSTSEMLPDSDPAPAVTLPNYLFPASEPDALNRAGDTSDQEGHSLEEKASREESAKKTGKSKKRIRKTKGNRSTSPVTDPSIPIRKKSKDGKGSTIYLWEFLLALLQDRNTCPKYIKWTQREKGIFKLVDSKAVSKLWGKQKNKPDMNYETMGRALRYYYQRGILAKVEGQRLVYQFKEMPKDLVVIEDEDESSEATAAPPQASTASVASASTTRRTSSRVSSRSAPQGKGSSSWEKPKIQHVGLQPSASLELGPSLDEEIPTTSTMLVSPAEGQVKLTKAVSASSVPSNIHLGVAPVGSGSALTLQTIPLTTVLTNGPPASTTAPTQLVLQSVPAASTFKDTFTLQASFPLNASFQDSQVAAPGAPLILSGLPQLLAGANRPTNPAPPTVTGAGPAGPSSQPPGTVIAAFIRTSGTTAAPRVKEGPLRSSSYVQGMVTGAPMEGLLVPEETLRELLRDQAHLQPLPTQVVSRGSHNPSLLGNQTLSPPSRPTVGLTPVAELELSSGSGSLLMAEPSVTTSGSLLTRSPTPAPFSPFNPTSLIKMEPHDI
# Method in brief: as §1
# ELK4 = molecular target: T3, ELK4 (Homo sapiens, UniProt P28324-2 1-405); conditions: protein: recombinant; tags: N-terminal GST; dsDNA, one strand shown
# T3 sequence: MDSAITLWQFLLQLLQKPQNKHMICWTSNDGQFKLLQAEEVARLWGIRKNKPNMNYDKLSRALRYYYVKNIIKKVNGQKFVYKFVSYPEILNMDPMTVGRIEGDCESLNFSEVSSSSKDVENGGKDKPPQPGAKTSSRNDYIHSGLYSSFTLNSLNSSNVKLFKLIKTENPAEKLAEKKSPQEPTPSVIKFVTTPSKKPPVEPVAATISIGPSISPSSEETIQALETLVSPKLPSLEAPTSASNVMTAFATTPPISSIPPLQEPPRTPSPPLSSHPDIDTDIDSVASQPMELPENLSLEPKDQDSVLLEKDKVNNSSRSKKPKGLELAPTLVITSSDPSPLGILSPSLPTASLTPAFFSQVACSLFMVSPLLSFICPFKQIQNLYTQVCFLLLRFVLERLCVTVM
# Method in brief: as §1
# ETV2 = molecular target: T4, ETV2 (Homo sapiens, UniProt O00321 1-342); conditions: protein: recombinant; tags: N-terminal GST; dsDNA, one strand shown
# T4 sequence: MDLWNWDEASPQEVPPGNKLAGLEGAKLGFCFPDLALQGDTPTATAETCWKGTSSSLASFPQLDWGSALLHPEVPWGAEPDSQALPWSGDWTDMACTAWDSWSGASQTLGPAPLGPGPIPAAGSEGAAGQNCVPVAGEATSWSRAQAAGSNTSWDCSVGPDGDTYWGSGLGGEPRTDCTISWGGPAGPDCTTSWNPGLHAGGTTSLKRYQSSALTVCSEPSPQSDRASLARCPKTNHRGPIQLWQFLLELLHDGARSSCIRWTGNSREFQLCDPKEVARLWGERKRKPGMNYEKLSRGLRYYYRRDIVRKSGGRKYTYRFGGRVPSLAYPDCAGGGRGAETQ
# Method in brief: as §1
# ELF3 = molecular target: T5, ELF3 (Homo sapiens, UniProt P78545 1-371); conditions: protein: recombinant; tags: N-terminal GST; dsDNA, one strand shown
# T5 sequence: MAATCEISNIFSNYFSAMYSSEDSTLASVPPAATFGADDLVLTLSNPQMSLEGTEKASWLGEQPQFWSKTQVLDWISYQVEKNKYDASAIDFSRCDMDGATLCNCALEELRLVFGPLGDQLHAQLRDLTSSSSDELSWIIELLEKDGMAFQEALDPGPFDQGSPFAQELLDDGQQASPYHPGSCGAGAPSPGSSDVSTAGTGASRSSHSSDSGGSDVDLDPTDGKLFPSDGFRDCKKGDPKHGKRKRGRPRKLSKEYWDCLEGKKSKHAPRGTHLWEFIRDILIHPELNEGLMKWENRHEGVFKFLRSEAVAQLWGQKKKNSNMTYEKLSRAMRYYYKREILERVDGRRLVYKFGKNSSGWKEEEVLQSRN
# Method in brief: as §1
# CRX = CRX (Homo sapiens, UniProt O43186 1-299); conditions: protein: recombinant; tags: N-terminal GST; dsDNA, one strand shown
# Sequence of CRX (O43186 whole entry): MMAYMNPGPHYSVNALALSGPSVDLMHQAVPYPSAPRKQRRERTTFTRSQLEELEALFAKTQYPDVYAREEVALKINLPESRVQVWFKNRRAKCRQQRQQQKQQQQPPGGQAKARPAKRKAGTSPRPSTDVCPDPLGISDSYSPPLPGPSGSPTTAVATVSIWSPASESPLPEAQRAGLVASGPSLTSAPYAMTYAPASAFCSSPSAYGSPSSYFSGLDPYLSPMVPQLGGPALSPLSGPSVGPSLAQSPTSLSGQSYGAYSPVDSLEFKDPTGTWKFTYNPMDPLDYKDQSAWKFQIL
# Method in brief: as §1
# ETV1 = ETV1 (Homo sapiens, UniProt P50549 1-477); conditions: protein: recombinant; tags: N-terminal GST; dsDNA, one strand shown
# Sequence of ETV1 (P50549 whole entry): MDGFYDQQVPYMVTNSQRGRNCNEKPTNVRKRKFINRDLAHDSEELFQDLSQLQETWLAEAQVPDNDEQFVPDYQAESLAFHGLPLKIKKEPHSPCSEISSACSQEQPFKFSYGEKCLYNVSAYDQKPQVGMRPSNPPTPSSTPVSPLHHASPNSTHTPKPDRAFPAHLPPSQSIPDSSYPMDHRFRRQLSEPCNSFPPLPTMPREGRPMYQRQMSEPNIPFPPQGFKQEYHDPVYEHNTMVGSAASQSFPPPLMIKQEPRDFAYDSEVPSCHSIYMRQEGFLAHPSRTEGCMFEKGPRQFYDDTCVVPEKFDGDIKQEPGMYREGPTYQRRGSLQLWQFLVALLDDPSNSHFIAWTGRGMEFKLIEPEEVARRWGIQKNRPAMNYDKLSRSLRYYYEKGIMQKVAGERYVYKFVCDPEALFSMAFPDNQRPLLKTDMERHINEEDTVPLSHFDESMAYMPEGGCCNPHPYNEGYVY
# Method in brief: as §1
# ERF = molecular target: T6, ERF (Homo sapiens, UniProt P50548 1-548); conditions: protein: recombinant; tags: N-terminal GST; dsDNA, one strand shown
# T6 sequence: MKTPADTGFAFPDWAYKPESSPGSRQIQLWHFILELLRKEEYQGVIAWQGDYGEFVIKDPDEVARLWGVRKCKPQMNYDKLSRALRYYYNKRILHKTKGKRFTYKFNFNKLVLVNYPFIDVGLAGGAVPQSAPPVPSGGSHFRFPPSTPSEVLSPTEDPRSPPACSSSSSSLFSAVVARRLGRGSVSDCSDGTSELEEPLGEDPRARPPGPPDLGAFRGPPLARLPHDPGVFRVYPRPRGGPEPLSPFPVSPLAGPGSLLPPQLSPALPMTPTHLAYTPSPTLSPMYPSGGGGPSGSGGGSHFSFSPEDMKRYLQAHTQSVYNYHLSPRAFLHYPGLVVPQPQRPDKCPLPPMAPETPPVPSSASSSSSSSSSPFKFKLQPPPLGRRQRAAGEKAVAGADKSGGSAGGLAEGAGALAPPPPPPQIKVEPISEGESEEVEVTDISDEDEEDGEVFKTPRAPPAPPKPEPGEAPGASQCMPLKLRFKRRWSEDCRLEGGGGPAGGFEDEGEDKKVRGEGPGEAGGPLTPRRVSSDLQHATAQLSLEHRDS
# Method in brief: as §1
# ETV3L = molecular target: T7, ETV3L (Homo sapiens, UniProt Q6ZN32 1-361); conditions: protein: recombinant; tags: N-terminal GST; dsDNA, one strand shown
# T7 sequence: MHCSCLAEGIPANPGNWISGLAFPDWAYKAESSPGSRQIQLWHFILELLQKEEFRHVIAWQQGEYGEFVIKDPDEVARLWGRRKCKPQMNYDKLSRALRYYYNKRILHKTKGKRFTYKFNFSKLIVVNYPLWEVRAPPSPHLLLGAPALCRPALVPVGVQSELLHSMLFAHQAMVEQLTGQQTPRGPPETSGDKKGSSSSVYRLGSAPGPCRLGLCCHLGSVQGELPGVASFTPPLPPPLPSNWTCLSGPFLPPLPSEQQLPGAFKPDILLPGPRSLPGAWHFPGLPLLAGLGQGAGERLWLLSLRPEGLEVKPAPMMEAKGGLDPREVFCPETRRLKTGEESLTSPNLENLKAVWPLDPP
# Method in brief: as §1
# ETS2 = molecular target: T8, ETS2 (Homo sapiens, UniProt P15036 1-469); conditions: protein: recombinant; tags: N-terminal GST; dsDNA, one strand shown
# T8 sequence: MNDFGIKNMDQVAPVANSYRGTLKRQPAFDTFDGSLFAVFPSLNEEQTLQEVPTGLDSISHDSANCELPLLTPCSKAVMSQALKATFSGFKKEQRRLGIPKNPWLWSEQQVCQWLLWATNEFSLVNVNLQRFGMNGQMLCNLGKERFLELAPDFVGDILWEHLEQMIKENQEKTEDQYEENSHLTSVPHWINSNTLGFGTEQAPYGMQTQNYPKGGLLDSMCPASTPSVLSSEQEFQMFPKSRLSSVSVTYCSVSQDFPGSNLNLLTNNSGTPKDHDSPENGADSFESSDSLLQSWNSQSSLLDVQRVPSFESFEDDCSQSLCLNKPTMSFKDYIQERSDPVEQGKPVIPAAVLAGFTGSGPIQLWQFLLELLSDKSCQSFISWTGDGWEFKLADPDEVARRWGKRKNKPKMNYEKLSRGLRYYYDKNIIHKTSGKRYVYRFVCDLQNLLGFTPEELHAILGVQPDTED
# Method in brief: as §1
# SPDEF = molecular target: T9, SPDEF (Homo sapiens, UniProt O95238 1-335); conditions: protein: recombinant; tags: N-terminal GST; dsDNA, one strand shown
# T9 sequence: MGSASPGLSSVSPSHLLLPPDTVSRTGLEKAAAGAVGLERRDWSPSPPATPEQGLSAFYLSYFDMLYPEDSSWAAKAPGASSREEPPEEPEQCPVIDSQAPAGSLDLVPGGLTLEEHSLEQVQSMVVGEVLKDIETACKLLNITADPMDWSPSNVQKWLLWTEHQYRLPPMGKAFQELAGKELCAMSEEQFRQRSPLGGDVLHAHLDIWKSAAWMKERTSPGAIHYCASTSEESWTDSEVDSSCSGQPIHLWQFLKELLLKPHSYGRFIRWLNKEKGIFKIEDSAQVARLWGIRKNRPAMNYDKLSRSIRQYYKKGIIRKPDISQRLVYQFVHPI
# Method in brief: as §1
# ETV7 = molecular target: T10, ETV7 (Homo sapiens, UniProt Q9Y603 1-341); conditions: protein: recombinant; tags: N-terminal GST; dsDNA, one strand shown
# T10 sequence: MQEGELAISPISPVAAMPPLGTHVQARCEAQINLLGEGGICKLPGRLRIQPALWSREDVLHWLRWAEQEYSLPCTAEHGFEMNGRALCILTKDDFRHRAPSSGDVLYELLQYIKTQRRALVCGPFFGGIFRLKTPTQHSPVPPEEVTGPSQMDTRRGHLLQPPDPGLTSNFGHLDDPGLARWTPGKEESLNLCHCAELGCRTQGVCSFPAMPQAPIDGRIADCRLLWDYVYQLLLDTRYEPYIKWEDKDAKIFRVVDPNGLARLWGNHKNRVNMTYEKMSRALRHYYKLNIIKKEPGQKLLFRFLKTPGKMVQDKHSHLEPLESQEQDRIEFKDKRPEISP
# Method in brief: as §1
# ELF5 = molecular target: T11, ELF5 (Homo sapiens, UniProt Q9UKW6-2 1-255); conditions: protein: recombinant; tags: N-terminal GST; dsDNA, one strand shown
# T11 sequence: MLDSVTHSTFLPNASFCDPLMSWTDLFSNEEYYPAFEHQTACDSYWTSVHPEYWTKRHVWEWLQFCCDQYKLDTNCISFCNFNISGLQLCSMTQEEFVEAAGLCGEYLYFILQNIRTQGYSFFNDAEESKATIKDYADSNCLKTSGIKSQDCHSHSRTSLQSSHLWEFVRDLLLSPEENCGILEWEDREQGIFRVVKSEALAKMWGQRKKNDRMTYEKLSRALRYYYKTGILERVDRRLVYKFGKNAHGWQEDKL
# Method in brief: as §1
# ETV3 = molecular target: T12, ETV3 (Homo sapiens, UniProt P41162-2 1-143); conditions: protein: recombinant; tags: N-terminal GST; dsDNA, one strand shown
# T12 sequence: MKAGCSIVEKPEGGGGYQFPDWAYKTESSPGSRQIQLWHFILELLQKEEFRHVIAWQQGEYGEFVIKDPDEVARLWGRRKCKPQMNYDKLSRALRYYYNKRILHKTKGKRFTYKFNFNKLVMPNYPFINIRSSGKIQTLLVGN
# Method in brief: as §1
# ETV6 = ETV6 (Homo sapiens, UniProt P41212 1-452); conditions: protein: recombinant; tags: N-terminal GST; dsDNA, one strand shown
# Sequence of ETV6 (P41212 whole entry): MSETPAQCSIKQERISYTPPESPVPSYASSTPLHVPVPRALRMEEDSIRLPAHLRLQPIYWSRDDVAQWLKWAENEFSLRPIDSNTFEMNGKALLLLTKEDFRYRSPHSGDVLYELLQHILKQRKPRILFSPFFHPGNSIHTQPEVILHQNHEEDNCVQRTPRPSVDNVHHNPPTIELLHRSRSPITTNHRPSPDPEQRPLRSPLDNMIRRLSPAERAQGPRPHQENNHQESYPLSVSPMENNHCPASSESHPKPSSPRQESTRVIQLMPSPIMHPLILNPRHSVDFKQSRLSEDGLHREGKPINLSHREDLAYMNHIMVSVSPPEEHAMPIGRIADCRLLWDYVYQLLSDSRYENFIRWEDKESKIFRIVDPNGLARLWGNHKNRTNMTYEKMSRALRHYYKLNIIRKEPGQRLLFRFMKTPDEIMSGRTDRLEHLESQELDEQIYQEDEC
# Method in brief: as §1
sequence,measurement,setting,value
CTGGCA,binding signal,FEV,"1.27 fold enrichment (6-mer frequency, TF over GST control)"
same,binding signal,ETV5,"1.21 fold enrichment (6-mer frequency, TF over GST control)"
same,binding signal,HSF1,"1.62 fold enrichment (6-mer frequency, TF over GST control)"
same,binding signal,SPIC,"1.28 fold enrichment (6-mer frequency, TF over GST control)"
same,binding signal,ELF4,"1.35 fold enrichment (6-mer frequency, TF over GST control)"
same,binding signal,ELK4,"1.27 fold enrichment (6-mer frequency, TF over GST control)"
same,binding signal,ETV2,"1.49 fold enrichment (6-mer frequency, TF over GST control)"
same,binding signal,ELF3,"1.3 fold enrichment (6-mer frequency, TF over GST control)"
same,binding signal,CRX,"1.19 fold enrichment (6-mer frequency, TF over GST control)"
same,binding signal,ETV1,"1.27 fold enrichment (6-mer frequency, TF over GST control)"
same,binding signal,ERF,"1.28 fold enrichment (6-mer frequency, TF over GST control)"
same,binding signal,ETV3L,"1.27 fold enrichment (6-mer frequency, TF over GST control)"
same,binding signal,ETS2,"1.25 fold enrichment (6-mer frequency, TF over GST control)"
same,binding signal,SPDEF,"1.13 fold enrichment (6-mer frequency, TF over GST control)"
same,binding signal,ETV7,"1.4 fold enrichment (6-mer frequency, TF over GST control)"
same,binding signal,ELF5,"1.19 fold enrichment (6-mer frequency, TF over GST control)"
same,binding signal,ETV3,"1.2 fold enrichment (6-mer frequency, TF over GST control)"
same,binding signal,ETV6,"1.28 fold enrichment (6-mer frequency, TF over GST control)"
